Assay results published in PubChem BioAssay (NCATS).
“And” between values parts separate entries of the source, which are not always exact repeats. Identical values can stand only once. Results filed as inconclusive are left out. Where a call stands in place of a potency, no number is given. The source made the active and inactive calls. Unless noted, calls come from the whole dose curve; as a rule, active = well fitted curve in the direction sought with a large enough effect; inconclusive = small, poorly fitted or top-dose-only effect, or another doubt; inactive = no such curve, though single readings can be large; an effect the other way counts as inactive or inconclusive.

Legend:
[1] = Cell Viability - Hek293 (AID 427;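 active = compounds whose dose-response curve shows a full or clear partial loss of cell viability, called from curve shape rather than a numeric limit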;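 note: potency is the fitted concentration of half-maximal effect; cells exposed to compound for 40 hours at 37 °C before reading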); conditions: qHTS
In short: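 Luminescent ATP read-out (CellTiter-Glo, 20 min RT) after 40 hr compound exposure at 37 °C in complete medium. Signal normalized to DMSO (basal) and 100 uM tamoxifen (100% inhibition); concentration-response fitted with the standard Hill equation to give AC50.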

[2] = Cell Viability - MRC5 (AID 434; calls by dose curve;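 note: potency is the fitted concentration of half-maximal effect; cells exposed to compound for 40 hours at 37 °C; potency reflects cytotoxicity seen as loss of intracellular ATP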); conditions: MRC5 lung fibroblast viability, qHTS
In short: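 AC50 values come from Hill-equation fits of intracellular ATP loss, measured by CellTiter-Glo luminescence. Normal lung fibroblasts (MRC5) had 40 hr compound treatment at 37 C, normalized between DMSO and 100 uM tamoxifen.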

[3] = molecular target: Mitogen-activated protein kinase 10 (Mus musculus) (UniProt Q61831); assay: JNK3 AlphaScreen Assay (AID 530; active = well fitted curve in either direction with a large enough effect, not every such curve was filed as active;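 note: kinase came from lysate of stimulated human HepG2 cells; signal reports phosphorylation of biotinylated GST-cJun 1-79 at Ser73 with 10 µM ATP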); conditions: JNK3 lysate, c-Jun phosphorylation; series mostly up to 57.1 µM
In short: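 qHTS titrations with 15 min compound pre-incubation before adding ATP (10 uM final). Read-out: AlphaScreen of Ser73-phosphorylated biotin-GST-cJun using HepG2 lysate JNK3 activated by IL-1β and TNFα.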

[4] = Cellular Toxicity (caspase-3) HepG2 (AID 654); conditions: HepG2 caspase-3 activation, luminescence, 0% = DMSO only, 100% = tamoxifen; series mostly up to 92.2 µM;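 note: cells exposed to compound for 16 hours before reading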
In short: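 Caspase 3/7 activation in HepG2 is measured as rising luminescence after a 16 hr treatment at 37 °C. Values are scaled between DMSO basal and 100 uM tamoxifen, and AC50 is fitted with the Hill equation.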

[5] = MultiTox-Fluor Cytotoxicity Assay - LYMP1-001 - Live Cells (AID 947); conditions: LYMP1-001 lymphoblastoid cells, live-cell protease fluorescence viability; series mostly up to 92.2 µM
[6] = Cell Viability - LYMP2-004 (AID 966); conditions: LYMP2-004 lymphoblastoid cell viability, qHTS; series mostly up to 92.2 µM; note: nearly all actives have a fitted effect of over 65% in size
In short: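 qHTS cytotoxicity: human lymphoblastoid line, 24 hr compound treatment, 37 C, complete medium. Viability read as cellular ATP via luciferase luminescence; tetraoctylammonium bromide served as positive control.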

[7] = Cell Viability - LYMP2-005 (AID 967); conditions: LYMP2-005 lymphoblastoid cell viability; series mostly up to 92.2 µM
In short: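 Steps: seed 2500 LYMP2-005 cells/well, incubate 5 h at 37 C, add compound, incubate 24 h at 37 C, add CellTiter-Glo, wait 30 min at RT, read luminescence. Concentration-response data fitted to Hill equation for AC50.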

[8] = Cell Viability - LYMP2-025 (AID 976); conditions: LYMP2-025 lymphoblastoid cell viability; series mostly up to 92.2 µM
In short: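 Acute cytotoxicity is scored as a concentration-dependent fall in intracellular ATP, measured by luciferase luminescence, in human lymphoblastoid LYMP2-025 cells exposed to compound for 24 hours at 37 C. AC50 values come from standard Hill fits.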

[9] = Cell Viability - LYMP2-016 (AID 984); conditions: LYMP2-016 lymphoblastoid cell viability, qHTS; series mostly up to 92.2 µM; note: nearly all actives have a fitted effect of over 55% in size
In short: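 qHTS, 1536-well: 2500 LYMP2-016 cells/well, 5 hr 37 C, compound added, 24 hr 37 C, CellTiter-Glo 30 min RT, luminescence. Tetraoctylammonium bromide positive control. AC50 via Hill fit.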

[10] = Cell Viability - LYMP2-018 (AID 985); conditions: LYMP2-018 lymphoblastoid cells, viability (qHTS); series mostly up to 92.2 µM;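 note: compound exposure lasted 24 hr at 37 °C; nearly all actives have a fitted effect of over 50% in size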
In short: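 Seed 2500 lymphoblastoid cells per well, incubate 5 hr at 37 C, add compound and incubate 24 hr at 37 C, add CellTiter-Glo, wait 30 min at room temperature, then read luminescence.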

[11] = Cell Viability - LYMP2-022 (AID 987); conditions: LYMP2-022 lymphoblastoid cell viability; series mostly up to 92.2 µM; note: nearly all actives have a fitted effect of over 55% in size; note: potency is the fitted concentration of half-maximal effect
In short: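 Cells were seeded at 2500 per well, rested 5 hr at 37 C, and treated with titrated compounds for 24 hr at 37 C. Cellular ATP was then quantified by luciferase luminescence, and AC50 values were derived from Hill-modelled concentration-response curves.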

[12] = Cell Viability - LYMP2-024 (AID 988); conditions: LYMP2-024 lymphoblastoid cell viability; series mostly up to 92.2 µM; note: nearly all actives have a fitted effect of over 60% in size; note: potency is the fitted concentration of half-maximal effect
In short: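 qHTS cytotoxicity, human lymphoblastoid line, complete medium; 24 h cpd treatment, 37 C; CellTiter-Glo ATP luminescence readout; tetraoctylammonium bromide positive control; AC50 via Hill fit.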

[13] = Cell Viability - LYMP1-002 - Assay at 24 hr (AID 993); conditions: LYMP1-002 lymphoblastoid cells viability; series mostly up to 92.2 µM
In short: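 Acute toxicity is measured as concentration-dependent loss of cellular ATP in a human lymphoblastoid line (Coriell LYMP1-002) after 24 h treatment in complete medium. ATP is quantified by luciferase luminescence and AC50 derived by Hill modelling.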

[14] = molecular target: Peroxisome proliferator-activated receptor gamma (Homo sapiens) (UniProt P37231); assay: qHTS assay for small molecule agonists of peroxisome proliferator-activated receptor gamma signaling (AID 588536; active = well fitted curve in the direction sought with a large enough effect in the signal ratio, with a control signal flat, not every such curve was filed as active; the % refers to the signal ratio); conditions: HEK293 PPARg-UAS-bla, beta-lactamase ratio, 16 h, percent of rosiglitazone response, DMSO as zero; series mostly up to 76.7 µM
Chain of Peroxisome proliferator-activated receptor gamma (Homo sapiens) (P37231 whole entry, looked up): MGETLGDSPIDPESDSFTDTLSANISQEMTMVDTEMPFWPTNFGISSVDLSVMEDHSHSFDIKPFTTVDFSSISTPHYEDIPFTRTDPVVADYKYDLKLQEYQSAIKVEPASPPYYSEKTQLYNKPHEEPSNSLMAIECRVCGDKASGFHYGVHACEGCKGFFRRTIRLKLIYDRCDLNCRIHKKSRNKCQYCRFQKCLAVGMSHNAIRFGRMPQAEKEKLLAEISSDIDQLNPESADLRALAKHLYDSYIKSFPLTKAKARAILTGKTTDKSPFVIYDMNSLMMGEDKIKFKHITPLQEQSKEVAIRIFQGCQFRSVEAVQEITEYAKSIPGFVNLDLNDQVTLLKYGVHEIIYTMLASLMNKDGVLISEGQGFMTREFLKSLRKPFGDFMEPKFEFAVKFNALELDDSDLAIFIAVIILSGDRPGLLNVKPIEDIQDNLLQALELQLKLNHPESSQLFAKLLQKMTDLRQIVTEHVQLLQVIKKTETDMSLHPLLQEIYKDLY
In short: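 Compound treatment: 16 h, 37 C, HEK293 GeneBLAzer cells. Detection: CCF4, 2 h RT. Values: Hill-fit EC50, efficacy as % of 2 uM rosiglitazone.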

[15] = qHTS assay for small molecule antagonists of retinoid X receptor alpha signaling (AID 588546); conditions: HEK293T RXRa-UAS-bla, beta-lactamase ratio, antagonist mode; measured here: W530 green channel, cytotoxicity proxy;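 note: cells stimulated with 9-cis-retinoic acid as agonist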
In short: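 Beta-lactamase reporter inhibition, read as CCF4 fluorescence ratio (ex 405, em 460/530 nm) after 2 h at RT. HEK293T UAS-bla cells, 2500/well, were stimulated with 9-cis-RA at 500 or 100 nM final alongside test compound for 18 h at 37 C.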

[16] = molecular target: Tumor necrosis factor (Homo sapiens) (UniProt P01375); assay: qHTS assay to identify small molecules that stimulate Tumor Necrosis Factor-alpha (TNF-alpha) secretion (AID 651757; active = well fitted curve in the direction sought with a large enough effect in the signal ratio; the % refers to the signal ratio); conditions: Human cells, HTRF 665/615 ratio; series mostly up to 92.2 µM
Chain of Tumor necrosis factor (Homo sapiens) (P01375 whole entry, looked up): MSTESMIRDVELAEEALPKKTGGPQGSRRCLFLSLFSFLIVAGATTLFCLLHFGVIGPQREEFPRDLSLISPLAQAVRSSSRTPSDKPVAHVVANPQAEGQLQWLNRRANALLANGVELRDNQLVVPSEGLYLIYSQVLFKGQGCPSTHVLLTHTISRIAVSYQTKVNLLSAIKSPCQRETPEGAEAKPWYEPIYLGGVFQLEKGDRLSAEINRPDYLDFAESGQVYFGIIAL
In short: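 Human monocytic THP-1 cells are plated, treated with compound and held at 37 C for 17 hrs. Labeled anti-TNF-alpha antibody mixture is then added; after 3 hr at room temperature, TR-FRET signal reports secreted TNF-alpha.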

[17] = MultiTox-Fluor Cytotoxicity Assay - LYMP1-002 - Dead Cells (AID 960); conditions: LYMP1-002 lymphoblastoid cells, dead-cell protease fluorescence; series mostly up to 46.1 µM; note: nearly all actives have a fitted effect of over 60% in size
In short: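 Cells were plated, rested 5 hr, then treated with compound dilution series for 16 hr at 37 C. After adding substrate reagent and 60 min at room temperature, dead-cell protease fluorescence gave concentration-response curves fitted by the Hill equation.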

[18] = qHTS assay for small molecule agonists of retinoid X receptor alpha signaling (AID 588544); conditions: HEK293T RXRa-UAS-bla, beta-lactamase reporter, 18 h; 530 nm emission
[19] = molecular target: Thyroid hormone receptor beta (Homo sapiens) (UniProt P10828); assay: qHTS assay for small molecule antagonists of thyroid hormone receptor beta signaling (AID 588547; active = well fitted inhibition curve with a large enough effect in the signal ratio, with a control signal flat, not every such curve was filed as active; the % refers to the signal ratio;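 note: cells stimulated with 0.4 nM T3 agonist during compound exposure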); conditions: TR-UAS-bla HEK293, beta-lactamase ratio, antagonist mode, 18 h
Chain of Thyroid hormone receptor beta (Homo sapiens) (P10828 whole entry, looked up): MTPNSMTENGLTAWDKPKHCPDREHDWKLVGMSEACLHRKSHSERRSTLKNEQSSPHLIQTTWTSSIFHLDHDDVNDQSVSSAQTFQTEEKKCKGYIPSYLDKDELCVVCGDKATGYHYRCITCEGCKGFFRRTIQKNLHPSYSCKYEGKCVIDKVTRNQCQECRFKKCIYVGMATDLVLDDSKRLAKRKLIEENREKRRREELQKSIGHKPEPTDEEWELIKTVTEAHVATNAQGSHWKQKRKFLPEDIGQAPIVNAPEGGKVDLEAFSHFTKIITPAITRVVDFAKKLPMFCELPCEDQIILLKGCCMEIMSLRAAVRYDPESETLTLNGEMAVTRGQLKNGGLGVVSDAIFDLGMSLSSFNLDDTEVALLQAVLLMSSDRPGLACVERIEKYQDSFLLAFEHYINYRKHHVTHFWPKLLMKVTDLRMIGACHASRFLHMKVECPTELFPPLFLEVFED
In short: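 Inhibition of T3-driven (0.4nM final) beta-lactamase reporter activity was measured over 0.59 nM to 92 uM compound after 18 h at 37 C. The cells were GripTite HEK293 TR-UAS-bla in charcoal/dextran-stripped serum, with CCF4 ratio read-out and IC50 from Hill fits.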

[20] = molecular target: Thyroid hormone receptor beta (Homo sapiens) (UniProt P10828); assay: qHTS assay for small molecule agonists of thyroid hormone receptor beta signaling (AID 588545; calls by dose curve); conditions: TR-UAS-bla GripTite HEK 293, beta-lactamase ratio, agonist mode, 18 h; series mostly up to 76.7 µM
In short: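 Efficacy and EC50 values derive from Hill fits of qHTS titration data, normalized to 10 nM T3 and DMSO-only wells. HEK 293 reporter cells were stimulated for 18 hrs at 37 C, with beta-lactamase activity measured by CCF4 fluorescence.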

Row | Compound | Potency [1] | Potency [2] | Potency [3] | outcome [4] | outcome [5] | Potency [6] | Potency [7] | Potency [8] | Potency [9] | Potency [10] | Potency [11] | Potency [12] | Potency [13] | outcome [14] | max response [15] | outcome [16] | Potency [17] | max response [18] | activity change % (negative = inhibition) [19] | Potency [20]
1 | Nc1ccc(Cc2ccc(N)c(Cl)c2)cc1Cl | > 92 µM (inactive) | > 92 µM (inactive) | inactive | inactive | inactive | inactive | inactive | inactive | inactive | inactive | inactive | inactive | inactive | inactive | -5.52% | inactive |  |  |  | 
2 | Oc1c(Cl)c(Cl)cc(Cl)c1Cl |  | > 92 µM (inactive) | inactive | inactive | inactive | inactive | inactive | inactive | inactive | inactive | inactive | inactive | inactive | inactive | -8.85% | inactive | inactive | 19.2% | 23.1% (inactive) | 
3 | ClCCCCl | > 92 µM (inactive) | > 92 µM (inactive) | inactive | inactive | inactive |  | inactive | inactive | inactive | inactive | inactive | inactive | inactive | inactive | -7.74% | inactive | inactive | 1.73% | 17.8% (inactive) | 
4 | O=[N+]([O-])c1c(Cl)c(Cl)c(Cl)c(Cl)c1Cl |  | > 92 µM (inactive) | inactive | inactive | inactive | inactive | inactive | inactive |  | inactive | inactive | inactive | inactive |  | -1.28% | inactive |  | -0.246% and 22.3% | 14.8% (inactive) | inactive
5 | Nc1ccc2ccccc2c1 | > 92 µM (inactive) | > 92 µM (inactive) | inactive | inactive | inactive | inactive | inactive | inactive | inactive | inactive | inactive | inactive | inactive | inactive | -4.26% | inactive |  | -8.86% | -16.4% (inactive) | inactive
6 | CC(=O)NNc1ccccc1 | > 92 µM (inactive) | > 92 µM (inactive) | inactive | inactive | inactive | inactive | inactive | inactive | inactive | inactive | inactive | inactive | inactive | inactive | -2.14% | inactive |  |  | -1.14% (inactive) | inactive
7 | CC(Cl)CCl (configuration not stated) | > 92 µM (inactive) | > 92 µM (inactive) | inactive | inactive | inactive | inactive | inactive | inactive | inactive | inactive | inactive | inactive |  | inactive | -10% | inactive | inactive | -14.1% | -3.7% (inactive) | inactive
8 | CCCCC(CC)COC(=O)c1ccc(C(=O)OCC(CC)CCCC)c(C(=O)OCC(CC)CCCC)c1 (configuration not stated) | > 92 µM (inactive) | > 92 µM (inactive) | inactive | inactive | inactive | inactive | inactive | inactive | inactive | inactive | inactive |  | inactive | inactive | -7.98% | inactive | inactive | -8.52% | 11.5% (inactive) | inactive
9 | C=CC#N | > 92 µM (inactive) | > 92 µM (inactive) | inactive |  | inactive | inactive | inactive | inactive | inactive | inactive | inactive | inactive | inactive | inactive | -3.06% | inactive | inactive | 6.79% | -5.45% (inactive) | inactive
10 | S=C1NCCN1 | > 92 µM (inactive) | > 92 µM (inactive) | inactive |  |  | inactive | inactive | inactive | inactive | inactive | inactive | inactive | inactive | inactive | -7.1% and 12.2% | inactive | inactive | -9.74% and -4.86% | -23.2% (inactive) and -6.83% (inactive) | inactive
11 | ClCCOCOCCCl | > 92 µM (inactive) | > 92 µM (inactive) | inactive | inactive | inactive | inactive | inactive | inactive |  | inactive | inactive | inactive | inactive | inactive | -0.61% | inactive | inactive | -19.5% | 10.8% (inactive) | inactive
12 | O=C(O)C(Br)Br | > 92 µM (inactive) | > 92 µM (inactive) | inactive | inactive | inactive | inactive |  | inactive | inactive | inactive |  | inactive | inactive | inactive | -1.6% | inactive | inactive | -1.1% | 8.3% (inactive) | 
13 | O=[N+]([O-])/C=C/c1ccccc1 |  |  | inactive |  |  |  | inactive |  |  |  | 39.8 µM (active) | 39.8 µM (active) | inactive | inactive | -11.2% | inactive | inactive | -4.59% | -15.9% (inactive) | inactive
14 | CCCCCC[N+](=O)[O-] | > 92 µM (inactive) | > 92 µM (inactive) | inactive | inactive | inactive | inactive | inactive | inactive | inactive | inactive | inactive | inactive | inactive | inactive | -11.1% | inactive | inactive | -16.5% | -9.74% (inactive) | inactive
15 | O=c1ccc(=O)[nH][nH]1 | > 92 µM (inactive) | > 92 µM (inactive) |  | inactive | inactive | inactive | inactive | inactive | inactive | inactive | inactive | inactive | inactive | inactive | -4.32% and 8.97% | inactive | inactive | -8.67% and -14.6% | -3.55% (inactive) | inactive
